Screening data from PubChem.
Pin1 inh: blocks the human prolyl isomerase Pin1; Q13526; Pin1 FP peptide displacement, HiFluor488, 10 min; Potency, µM (highest dose often 115 µM), usual class: inhibitors; 390,000 tested, 0.009% active; AID 504891; active means well fitted inhibition curve with a large enough effect in the polarisation, with a control signal flat, not every such curve was filed as active; inconclusive means small, poorly fitted or top-dose-only effect, or effect the other way, or a change in a side signal; inactive means no such curve, though single readings can be large or run the other way; the % refers to the polarisation
Tb PFK block: T. brucei PFK enzyme inhibition | O15648 | T. brucei PFK, ADP-Glo luminescence | Potency, µM (top dose mostly 57.5 µM), actives largely listed as inhibitors | 330,000 tested, 0.17% active; further: nearly all actives have a fitted effect of over 60% in size
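Activity is normalized to no-enzyme wells (full inhibition) and 1.25 nM enzyme wells (no inhibition). Reaction: 0.5 mM F6P, 0.1 mM ATP, 45 min RT, ADP-Glo luminescence; concentration-response curves fitted and classed by quality.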
GLP-1R inv ag: acts as inverse agonist at human GLP-1 receptor. HEK293 GLP-1R CRE-luciferase, luminescence, 24 h; GLP-1R form is constitutively active. Potency, µM (highest dose often 38.3 µM), hits mostly inhibitors. 410,000 tested, 1.6% active; further: nearly all actives have a fitted effect of over 55% in size
Target sequence (P43220 whole entry, looked up): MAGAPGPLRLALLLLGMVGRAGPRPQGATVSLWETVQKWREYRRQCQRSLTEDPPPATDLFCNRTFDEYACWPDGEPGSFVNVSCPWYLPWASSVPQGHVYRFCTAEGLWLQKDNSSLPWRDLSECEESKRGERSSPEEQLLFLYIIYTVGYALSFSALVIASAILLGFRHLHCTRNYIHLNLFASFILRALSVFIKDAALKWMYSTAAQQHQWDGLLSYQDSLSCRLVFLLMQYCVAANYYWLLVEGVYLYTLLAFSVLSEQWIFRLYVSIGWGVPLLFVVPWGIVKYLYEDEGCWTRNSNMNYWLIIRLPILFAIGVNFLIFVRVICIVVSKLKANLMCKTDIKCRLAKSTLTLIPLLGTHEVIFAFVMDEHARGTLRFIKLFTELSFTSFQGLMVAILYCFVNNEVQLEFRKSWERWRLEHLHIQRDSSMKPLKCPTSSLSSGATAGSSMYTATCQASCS
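Inverse agonists were sought by their lowering of basal cAMP reporter luciferase output in HEK293 cells stably carrying constitutively active human GLP-1R, after 24 h compound treatment.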
PGK inhibitor: inhibitors of T. brucei phosphoglycerate kinase; PGK/GAPDH coupled, Kinase-Glo luminescence, 60 min; Potency, µM (doses to about 57.5 µM), actives largely listed as inhibitors; 380,000 tested, 0.043% active; further: nearly all actives have a fitted effect of over 60% in size
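Recombinant glycosomal PGK reaction used 1,3-bisphosphoglycerate generated in-well by GAPDH (100nM final) in 100mM TEA pH 7.6, 5mM MgCl2, 0.01% Tween-20. After 60 minutes at room temperature, ATP was read by Kinase-Glo Plus luminescence end-point.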
GLP-1R agonist: GLP-1 receptor (human) agonism; HEK293 GLP-1R CRE-luciferase, luminescence, 4-6 h; cells express a hypersensitive GLP-1R form; AID 624172; P43220; Potency, µM (highest dose often 45.6 µM), hits mostly activators; 380,000 tested, 0.007% active
HEK293 tox: cytotoxicity in counter-screen for GLP-1R inverse agonists | HEK293 cAMP-luciferase reporter cells, luminescence, 24 h | Potency, µM (doses to about 38.3 µM), usual class: inhibitors | 410,000 tested, 0.13% active | AID 624418;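 further: loss of luciferase light is scored as toxicity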
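Cells in DMEM/10% Nu serum/1% pen-strep, 1536-well format. Pre-incubated 12 h, dosed with 23 nL compound, incubated a further 24 h. Luciferase detection, 12 min at room temp, luminescence.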
Each line names hits and unclear results; the compound was inactive in the other large screens. Shown are actives, neighbours in structure and some others; about 1.8% of the full set was active somewhere. Unless noted, the call rests on the fitted dose curve; in most records, active means well fitted curve in the direction sought with a large enough effect; inconclusive means small, poorly fitted or top-dose-only effect, or another doubt; inactive means no such curve, though single readings can be large; an effect the other way counts as inactive or inconclusive.

CCCCNC(=O)CSc1nc2n[nH]c(C)c2c(=N)n1-c1ccccc1CC	none (no result: Tb PFK block, GLP-1R agonist)
CCOC(=O)c1c(NC(=O)COc2ccc(Cl)cc2Cl)sc2c1CCCCC2	none (no result: Tb PFK block, GLP-1R agonist)
CC(=O)c1ccc(NC(=O)COCc2cc(-c3ccco3)on2)cc1	none (no result: Tb PFK block, GLP-1R agonist)
COc1cc2oc(=O)c(CC(=O)N3CCCCC3)c(C)c2cc1OC	none (no result: Tb PFK block, GLP-1R agonist)
O=C(NCCC1=CCCCC1)C(=O)NCC(c1ccco1)N1CCN(c2ccccc2)CC1 (stereo not given)	none
CCOC(=O)c1c(C)oc2c1c(C=NCc1ccccn1)c(O)c1ccccc12	GLP-1R inv ag 22µM, HEK293 tox inconclusive
COc1ccc(CCN2C(=S)N(C)C(=O)C2CC(=O)Nc2ccc(OC)cc2)cc1 (stereo not given)	GLP-1R inv ag inconclusive
O=C(NC1CCCCC1)N1CCNCC1	none
O=C(O)CC(C(=O)O)N1C(=O)/C(=C/c2ccc(-c3nc4ccccc4s3)o2)SC1=S (stereo not given)	Pin1 inh inconclusive, Tb PFK block inconclusive, PGK inhibitor 25.1µM
CCCCN(CC)CCNC(=O)c1cn(-c2ccc(Cl)cc2)c(=O)c2ccccc12	GLP-1R inv ag 10µM
O=c1cnn([C@@H]2O[C@H](CO)[C@@H](O)[C@H]2O)c(=O)[nH]1	GLP-1R inv ag 1µM
O=C(CC1CCCC1)Nc1ccc(Cl)c(S(=O)(=O)N2CCOCC2)c1	GLP-1R inv ag 8.9µM, PGK inhibitor inconclusive
COC(=O)CNC(c1ccccc1)c1cc(Br)ccc1NC(=O)OCc1ccccc1 (stereo not given)	GLP-1R inv ag 3.98µM
Cc1ccc(-n2nc(C(C)(C)C)cc2NC(=O)Nc2ccc(OCCN3CCOCC3)c3ccccc23)cc1	none (no result: Pin1 inh, Tb PFK block, GLP-1R inv ag, PGK inhibitor, HEK293 tox)
COc1ccc(N(Cc2ccccc2)S(=O)(=O)c2cccc(C(=O)NC3=NCCS3)c2)cc1	GLP-1R inv ag 10µM
O=C(NCc1ccccn1)Nc1cc(Cl)ccc1Cl	none
Cc1ccc([C@H]2C(C(=O)O)=CC[C@@H](c3ccc(Cl)cc3)N2S(=O)(=O)c2ccccc2C)cc1	Pin1 inh inconclusive, GLP-1R inv ag inconclusive
CCc1ccc(NC(=O)CCc2ccc(C)o2)cc1	GLP-1R inv ag inconclusive
CCOc1ccccc1NC(=O)N(Cc1ccc(C)o1)C1CCN(C(C)=O)CC1	none (no result: Tb PFK block, GLP-1R agonist)
Cc1nc2ccccc2c(N)c1C(=O)/C=C/c1ccccc1	GLP-1R inv ag 10µM, HEK293 tox inconclusive
CCN(CC)c1nc(OCCNC(=O)Nc2ccccc2)nc(N(CC)CC)n1	GLP-1R inv ag 5.01µM, HEK293 tox inconclusive
CC1CCN(CC(=O)Nc2cccc(C(=O)Nc3cccc(C(F)(F)F)c3)c2)CC1	GLP-1R inv ag 3.2µM, HEK293 tox inconclusive
Cc1ccc(C(C)C)c(OCCNC(=O)c2cncc(Br)c2)c1	Pin1 inh inconclusive, GLP-1R inv ag 10µM
CC(C)Cn1c(N)c(C(=O)COC(=O)CC23CC4CC(CC(C4)C2)C3)c(=O)n(C)c1=O	GLP-1R inv ag 2.8µM
Clc1ccc(C2CC(c3ccccc3)Nc3ncnn32)cc1 (stereo not given)	Pin1 inh inconclusive, GLP-1R inv ag inconclusive
CCOc1cc(/C=N/NS(=O)(=O)c2ccccc2)ccc1OS(=O)(=O)c1ccc(C)cc1	GLP-1R inv ag 8.9µM
CCCc1nn2c(=O)cc(COC(=O)c3ccc(NC(=O)COc4ccccc4)cc3)nc2s1	none (no result: Tb PFK block, GLP-1R agonist)
COc1ccc(-n2c(/C=C/c3cccc4ccccc34)nc3ccccc3c2=O)cc1Cl	none (no result: Tb PFK block, GLP-1R agonist)
Clc1nccnc1N/N=C/c1ccc(Br)cc1	PGK inhibitor inconclusive
COc1cc(C(=O)NCCOc2cc(C)ccc2C(C)C)cc(OC)c1OC	GLP-1R inv ag 3.55µM
Cc1ccc(S(=O)(=O)N2CCC(C(=O)Nc3cc(C(F)(F)F)ccc3N3CCOCC3)CC2)cc1C	GLP-1R inv ag 13µM
CC(C)c1ccc(NC(=O)CSC2=Nc3ccccc3C3=NC(CC(=O)NC4CCCCC4)C(=O)N23)cc1 (stereo not given)	GLP-1R inv ag 10µM (no result: Tb PFK block, GLP-1R agonist)
